# Calls of active or inactive are those of the source. Cut-off read from the data, not from the text of the source, unless noted: active = inhibition above about 80%; inactive = the rest.
# Legend:
# [1] = LFS_MB_P medulloblastoma growth inhibition, cell-based, chromothripsis tumors, cisplatin or BGB combos (AID 1671449); details: LFS_MB_P medulloblastoma cells;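 note: cells exposed for 96 hours; 0% = vehicle DMSO and 100% = killing by high DMSO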
# [2] = HDN33 neuroblastoma growth inhibition, cell-based, chromothripsis tumors, cisplatin or BGB combos (AID 1671450); details: HDN33 neuroblastoma cells, stronger effect = higher value;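 note: cells exposed to compound for four days; 0% = vehicle DMSO and 100% = cell killing by high DMSO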
# [3] = ICB984 medulloblastoma cell growth inhibition, synergistic combos for chromothripsis tumors, cisplatin or BGB combos (AID 1671451; call rule not given here;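 note: cells exposed for 96 hours before readout; 0% = vehicle DMSO and 100% = killing by high DMSO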); details: ICB984 medulloblastoma cells, drug combinations, stronger effect = higher value
# [4] = LFS_MB_1R medulloblastoma cell growth inhibition, synergistic combos for chromothripsis tumors, cisplatin or BGB combos (AID 1671452); details: LFS_MB_1R medulloblastoma cells, stronger effect = higher value;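 note: cells exposed for 96 hours before readout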
# [5] = HTB85 osteosarcoma cell growth inhibition, synergistic combos for chromothripsis tumors, BGB or cisplatin IC20 combos (AID 1671453); details: HTB85 osteosarcoma cells, drug combinations, stronger effect = higher value;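 note: cells exposed for 96 hours before readout; 0% = vehicle DMSO and 100% = high DMSO killing control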
# [6] = CRL2098 osteosarcoma cell growth inhibition, synergistic combos for chromothripsis tumors, BGB or cisplatin IC20 combos (AID 1671454); details: CRL2098 osteosarcoma cells, drug combinations, stronger effect = higher value;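 note: cells exposed for 96 h before readout; 0% = vehicle DMSO and 100% = killing by high DMSO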
# [7] = HD-MB03 medulloblastoma cell growth inhibition, synergistic combos for chromothripsis tumors, BGB or cisplatin IC20 combos (AID 1671455; in the data active = inhibition above about 83%;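 note: 0% = vehicle DMSO and 100% = high DMSO as cytotoxic control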); details: HD-MB03 medulloblastoma cells, stronger effect = higher value
# [8] = UWB1.289 ovarian carcinoma cell growth inhibition, synergistic combos for chromothripsis tumors, BGB or cisplatin combos (AID 1671456); details: UWB1.289 ovarian carcinoma cells, stronger effect = higher value;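 note: cells exposed to compound for four days; 0% = vehicle DMSO and 100% = killing by high DMSO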
# [9] = LFS_MB_2R medulloblastoma cell growth inhibition, synergistic combos for chromothripsis tumors, cisplatin combos (AID 1671457); details: LFS_MB_2R medulloblastoma cells, stronger effect = higher value;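 note: cells exposed to compound for four days before readout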
# [10] = MDA-MB-436 breast carcinoma cell growth inhibition, synergistic combos for chromothripsis tumors, BGB or cisplatin combos (AID 1671458; call rule not given here;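 note: cells exposed for 96 hours; 0% = vehicle DMSO and 100% = killing by high DMSO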); details: MDA-MB-436 breast carcinoma growth inhibition, drug combinations, stronger effect = higher value
# [11] = UWB1.289_BRCA1 ovarian cancer growth, cell-based, BGB or cisplatin combinations (AID 1671459); details: UWB1.289 BRCA1 ovarian carcinoma, drug combinations, stronger effect = higher value
# [12] = human astrocyte viability loss, single and combined drugs, cytotoxicity control for chromothriptic childhood tumor combination screen, cell-based, BGB or cisplatin IC20 combos (AID 1671460); details: Human astrocytes, drug combinations, stronger effect = higher value;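 note: cells exposed to compounds for 96 hours before viability readout; 0% = vehicle and 100% = killing control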
# [13] = growth inhibition of BT084 medulloblastoma cells, cell-based, ICGC_MB145, cisplatin and BGB IC40 combos (AID 1671461); details: drug combinations, stronger effect = higher value;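 note: cells exposed to drugs for 96 hours; 0% = vehicle DMSO and 100% = high DMSO full killing control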
# [14] = growth inhibition of RCMB18 medulloblastoma cells, cell-based, cisplatin and BGB IC40 combos (AID 1671462); details: stronger effect = higher value;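 note: cells exposed to compound for four days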
# [15] = growth inhibition of CRL1545 osteosarcoma cells, cell-based, cisplatin and BGB IC20 combos (AID 1671464); details: stronger effect = higher value;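 note: cells exposed to compound for 96 hours before readout; 0% = vehicle DMSO and 100% = high DMSO killing control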
# [16] = at 0.5 µM, stronger effect = higher value
# [17] = measured here: combination with BGB IC20, at 0.005 µM
# [18] = measured here: combination with BGB IC40, at 0.005 µM
# [19] = measured here: combination with BGB IC40, at 0.05 µM
# [20] = measured here: combination with cisplatin, at 0.5 µM, stronger effect = higher value
# [21] = measured here: combination with cisplatin, at 5 µM, stronger effect = higher value
# [22] = measured here: with BGB IC20 combination, at 0.5 µM
# [23] = measured here: with cisplatin IC20 combination, at 0.5 µM
# [24] = measured here: 5 uM single agent, at 5 µM
# [25] = measured here: combination with cisplatin, at 0.5 µM
# [26] = measured here: combination with cisplatin, at 5 µM
# [27] = measured here: with BGB IC20, at 0.5 µM
# [28] = measured here: with BGB IC20, at 5 µM
# [29] = measured here: with cisplatin IC20, at 0.5 µM
# [30] = measured here: with cisplatin IC20, at 5 µM
# [31] = measured here: combination with BGB at IC20, at 0.5 µM
# [32] = measured here: combination with cisplatin at IC20, at 0.5 µM
# [33] = measured here: combo with BGB at IC20, at 0.5 µM
# [34] = measured here: combo with cisplatin at IC20, at 0.5 µM
# [35] = measured here: inhibition with BGB combination, at 0.05 µM
# [36] = measured here: inhibition with cisplatin combination, at 0.05 µM
# [37] = measured here: BGB combination, at 0.5 µM
# [38] = measured here: BGB combination, at 5 µM
# [39] = measured here: cisplatin combination, at 0.5 µM
# [40] = measured here: cisplatin combination, at 5 µM
# [41] = BGB combination, concentration series, at 5 µM
# [42] = cisplatin combination, concentration series, at 5 µM
# [43] = measured here: combo with BGB IC20, at 0.5 µM
# [44] = measured here: combo with cisplatin IC20, at 0.5 µM
# [45] = cisplatin combination, at 0.5 µM
# [46] = measured here: BGB IC40 combination 0.05 uM, at 0.05 µM
# [47] = measured here: BGB IC40 combination, at 0.05 µM
smiles,measurement,setting,value
CC(C)OC(=O)[C@H](C)NP(=O)(OC[C@H]1O[C@@H](n2ccc(=O)[nH]c2=O)C(C)(F)[C@@H]1O)Oc1ccccc1 (stereo partly specified),inhibition,[1]; [16],-8.8% (inactive)
same,inhibition,[1]; [17],-10.9%
same,inhibition,[1]; [18],-13.1%
same,inhibition,[1]; [19],0.698%
same,inhibition,[1]; [20],-3.91%
same,inhibition,[1]; [21],-25.1%
same,inhibition,"[2]; BGB combo, at 5 µM",-13.9%
same,inhibition,[2]; at 0.5 µM,-10.3% (inactive)
same,inhibition,"[2]; cisplatin combo, at 5 µM",-30.6%
same,inhibition,[2]; [22],-4.98%
same,inhibition,[2]; [23],-21.3%
same,inhibition,"[2]; single agent, at 5 µM",-29.9%
same,inhibition,"[3]; BGB IC20 combo, at 0.005 µM",-1.44%
same,inhibition,"[3]; BGB IC40 combo, at 0.005 µM",-42.6%
same,inhibition,"[3]; BGB IC40 combo, at 0.05 µM",-35.5%
same,inhibition,[3]; at 0.5 µM,-42.2% (inactive)
same,inhibition,"[3]; cisplatin combo, at 0.05 µM",-40.8%
same,inhibition,"[3]; cisplatin combo, at 0.5 µM",-53.1%
same,inhibition,"[3]; cisplatin combo, at 5 µM",-16.6%
same,inhibition,[3]; [24],-3.56%
same,inhibition,[4]; at 0.5 µM,-22.9% (inactive)
same,inhibition,[4]; [19],-33.4%
same,inhibition,[4]; [25],-43%
same,inhibition,[4]; [26],-63%
same,inhibition,[5]; at 0.5 µM,-9.04% (inactive)
same,inhibition,[5]; [27],-19.6%
same,inhibition,[5]; [28],7.36%
same,inhibition,[5]; [29],-19.1%
same,inhibition,[5]; [30],-2.79%
same,inhibition,"[5]; single agent, at 5 µM",9.61%
same,inhibition,[6]; at 0.5 µM,-24.2% (inactive)
same,inhibition,[6]; [31],-7.71%
same,inhibition,[6]; [32],-18.3%
same,inhibition,[7]; at 0.5 µM,-8.35% (inactive)
same,inhibition,[7]; [33],-6.27%
same,inhibition,[7]; [34],-4.66%
same,inhibition,[8]; at 0.5 µM,-8.12% (inactive)
same,inhibition,[8]; [35],-21%
same,inhibition,[8]; [36],-18.4%
same,inhibition,[9]; at 0.5 µM,-25.3% (inactive)
same,inhibition,[9]; [25],-17.8%
same,inhibition,[9]; [26],-16.1%
same,inhibition,[10]; at 0.5 µM,-10.8% (inactive)
same,inhibition,[10]; [37],-6.58%
same,inhibition,[10]; [38],-5.34%
same,inhibition,[10]; [39],-21%
same,inhibition,[10]; [40],-5.77%
same,inhibition,[11]; [41],5.64%
same,inhibition,[11]; at 0.5 µM,-2.85% (inactive)
same,inhibition,[11]; [42],12.8%
same,inhibition,[12]; at 0.5 µM,9.43% (inactive)
same,inhibition,[12]; [43],6.4%
same,inhibition,[12]; [44],11.7%
same,inhibition,[13]; at 0.5 µM,-25.9% (inactive)
same,inhibition,[13]; [45],-7.08%
same,inhibition,"[13]; cisplatin combination, at 5 µM",2.71%
same,inhibition,[13]; [46],66.2%
same,inhibition,"[13]; single agent, at 5 µM",3.91%
same,inhibition,[14]; at 0.5 µM,-23.5% (inactive)
same,inhibition,"[14]; cisplatin combo, at 5 µM",-18.9%
same,inhibition,[14]; [47],1.12%
same,inhibition,[14]; [25],19.3%
same,inhibition,"[14]; single agent, at 5 µM",-63.1%
same,inhibition,[15]; at 0.5 µM,-19.7% (inactive)
same,inhibition,[15]; [22],-19.2%
same,inhibition,[15]; [23],-19.9%
same,inhibition,"[15]; single agent, at 0.05 µM",7.91%
same,inhibition,"[15]; single agent, at 5 µM",-24.5%
C=C1C(=O)O[C@@H]2C=C(C)CCC=C(C)CC[C@@H]12,inhibition,[1]; [16],-19.3% (inactive)
same,inhibition,[1]; [17],-3.36%
same,inhibition,[1]; [18],-13.6%
same,inhibition,[1]; [19],7.16%
same,inhibition,[1]; [20],-51.8%
same,inhibition,[1]; [21],114%
same,inhibition,"[2]; BGB combo, at 5 µM",5.76%
same,inhibition,[2]; at 0.5 µM,-17.6% (inactive)
same,inhibition,"[2]; cisplatin combo, at 5 µM",29.9%
same,inhibition,[2]; [22],-23.4%
same,inhibition,[2]; [23],-29.2%
same,inhibition,"[2]; single agent, at 5 µM",38.5%
same,inhibition,"[3]; BGB IC20 combo, at 0.005 µM",4.25%
same,inhibition,"[3]; BGB IC40 combo, at 0.005 µM",-33%
same,inhibition,"[3]; BGB IC40 combo, at 0.05 µM",53.7%
same,inhibition,[3]; at 0.5 µM,-17.1% (inactive)
same,inhibition,"[3]; cisplatin combo, at 0.05 µM",51.9%
same,inhibition,"[3]; cisplatin combo, at 0.5 µM",-18%
same,inhibition,"[3]; cisplatin combo, at 5 µM",-19.3%
same,inhibition,[3]; [24],-11.6%
same,inhibition,[4]; at 0.5 µM,-31.9% (inactive)
same,inhibition,[4]; [19],-18.3%
same,inhibition,[4]; [25],-29.4%
same,inhibition,[4]; [26],98.6%
same,inhibition,[5]; at 0.5 µM,-6.12% (inactive)
same,inhibition,[5]; [27],-12.5%
same,inhibition,[5]; [28],51.6%
same,inhibition,[5]; [29],-4.05%
same,inhibition,[5]; [30],62.5%
same,inhibition,"[5]; single agent, at 5 µM",66.5%
same,inhibition,[6]; at 0.5 µM,-64.3% (inactive)
same,inhibition,[6]; [31],-14.4%
same,inhibition,[6]; [32],-90.7%
same,inhibition,[7]; at 0.5 µM,-8.56% (inactive)
same,inhibition,[7]; [33],5.57%
same,inhibition,[7]; [34],-16.5%
same,inhibition,[8]; at 0.5 µM,-5.91% (inactive)
same,inhibition,[8]; [35],-14.1%
same,inhibition,[8]; [36],-20.4%
same,inhibition,[9]; at 0.5 µM,-23.7% (inactive)
same,inhibition,[9]; [25],-29.5%
same,inhibition,[9]; [26],43.1%
same,inhibition,[10]; at 0.5 µM,-0.98% (inactive)
same,inhibition,[10]; [37],1.65%
same,inhibition,[10]; [38],39.9%
same,inhibition,[10]; [39],-3.72%
same,inhibition,[10]; [40],56.7%
same,inhibition,[11]; [41],44.1%
same,inhibition,[11]; at 0.5 µM,-3.8% (inactive)
same,inhibition,[11]; [42],48.6%
same,inhibition,[12]; at 0.5 µM,3.62% (inactive)
same,inhibition,[12]; [43],4.43%
same,inhibition,[12]; [44],0.413%
same,inhibition,[13]; at 0.5 µM,-5.97% (inactive)
same,inhibition,[13]; [45],-9.26%
same,inhibition,"[13]; cisplatin combination, at 5 µM",48.9%
same,inhibition,[13]; [46],-2.12%
same,inhibition,"[13]; single agent, at 5 µM",20.7%
same,inhibition,[14]; at 0.5 µM,9.79% (inactive)
same,inhibition,"[14]; cisplatin combo, at 5 µM",75.6%
same,inhibition,[14]; [47],6.86%
same,inhibition,[14]; [25],15.7%
same,inhibition,"[14]; single agent, at 5 µM",33.4%
same,inhibition,[15]; at 0.5 µM,8.87% (inactive)
same,inhibition,[15]; [22],-16.3%
same,inhibition,[15]; [23],21.4%
same,inhibition,"[15]; single agent, at 0.05 µM",18.3%
same,inhibition,"[15]; single agent, at 5 µM",72.3%
